# In the supplement of paper PMC11417369:
# Whole data set: some 25,000 sequences, median “ln(normalized median fluorescence intensity)” near 7.1, cut for the highest 2% near 10. The list comes from a sample in which the highest values are over-represented; it also holds similar and randomly drawn sequences.
# Test system: PfSIP2 AP2 domain 1 (GST-tagged)
# Assay: gcPBM binding intensity (ln(normalized median fluorescence intensity)); higher = stronger DNA binding
# Summary of the method: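 In this array assay, P. falciparum DNA-binding domains with a GST tag, expressed in E. coli, were applied for 1 h to primer-extended double-stranded 36-bp intergenic genomic probes and negative controls on an Agilent 4 × 180k array. Bound protein was visualised with Alexa488 anti-GST antibody at 488 nm. Binding intensity is the highest Masliner-normalised natural-log median intensity across replicate spots of either probe orientation.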
row,Sequence,gcPBM binding intensity (ln)
1,ATTATTATTATATATGCATGTAAAATATTAAAGTAC [TGCATGCA_site914],7.59
2,TGTCAATCATATAAATGTACATTTTAAATGAGGTGT [XGTACX_site7391],7.36
3,AAATAGTTGTTAAAGGTGCACAATATGGATATAAGA,11.2
4,AAAATGTATATTGGCGCATGTAAACAAATACTATAC [TGCATGCA_site385],7.13
5,TTATAATATGGATACACACACATATATAAATATATA [CACACA_site5314],6.98
6,TTTTTTAAATATATGGTGCATAGAAAGATATTATAC [GTGCAC_site9984],10
7,TTTTCATATTATAGTGCACACAAAAATATATATATG [CACACA_site8929],10.8
8,TTATATTAATTTTGTTGTACTATTTGTGCATTAAAT [XGTACX_site4790],7.42
9,TTATTATTATAAAATTGTACTTGGTATATTAACATA [XGTACX_site5829],6.98
10,TACCATAATCAATGCACACATAACAAAATATTATTA [CACACA_site2722],7.33
11,AAAATTATTTAGTAAGTGCAAAAAAAAAAAAAAAAA,8.21
12,TATAAATATACAAAGGTGCATAAAAAGTTATGTTTT [GTGCAC_site9832],10.4
13,TTTTTTTTTTTTTTTGTGCACAATATAATTTTTAAT [GTGCAC_site9747],8.64
14,GTATTATTTTATGATGCATGTGTATTTCATATATGC [TGCATGCA_site660],6.98
15,TAGTTTTTTATAAAATTATTTATATAAAGGTAAAAA [CACACA_negctrl_site490],7.1
16,TAATTATGCCAACACACACACACACCCAACTAAAAA [CACACA_site8823],7.32
17,GGCGTATGTGTATATACACACCCACGTATATAAATA [CACACA_site7489],7.08
18,ATATATATTTTAATAACACACATATATTATATTATA [CACACA_site4387],7.06
19,TTTTTTTTTTTTTTTTGTCCGTACTGCTTTGTGTTT [XGTACX_site3687],6.99
20,TAAAATAAATTGTGCACACATATTTATAAATATGAA [CACACA_site2331],9.66
21,TATTTACACCCATGCGCACACATAAATAAATAATAG [CACACA_site5350],8.34
22,ATTAAAAAAAAAGAGCGTACAAATAATTACTTCTTT [XGTACX_site8262],6.83
23,AAAAATATAAACTGCACACACACAAAAAAAGAAAAA [CACACA_site648],7.25

row,Sequence,gcPBM binding intensity (ln)
1,TTGTTGTATTATTTATGTACATATGTATATGTATAT [XGTACX_site1315],7.17
2,AATATATAAACACGTACACACACATATATGTATATA [CACACA_site9168],7.39
3,TTTTAAAAACGGCATGCATGTAATACATGGAAGGAA [TGCATGCA_site480],7.46
4,CCATTTTAAATATGCACACAGATGCACTAACACATT [CACACA_site5099],10.5
5,TTCGTATATTATTAATGTACATTATAAAATCAATAT [XGTACX_site5751],7.08
6,TTAAAAAAATATAATACACACCAAAAATATGCACAT [CACACA_site5209],9.27
7,TGTAGAAATGGGTGCACACACATATAAAATCTATAT [CACACA_site7224],12.2
8,TTATATAAAGAATGTACACACAGAAATGCACAGACA [CACACA_site5288],8.26
9,TGAAGGTCAGTTCACAGTACCCAGTAACTCTACGGA [XGTACX_site2554],6.62
10,ACATTAAAAAATTGTTTGCACTATATAAAATATTAA [GTGCAC_site9728],8.2
11,TTTTGAAGTAACAAATAAATAAATAAATATATAAAA [GTGCAC_negctrl_site517],6.92
12,GAAAAAAAAAAAAATACACACAAATTGGTATATAAC [CACACA_site6315],6.75
13,TATATATATTTAAGGTGTACATAAATAACAAAATAT [XGTACX_site2641],7.47
14,AAGAACAAATATGAGGTGCAACACAATATATTATTA [GTGCAC_site9965],10.5
15,AAAAGAAAATTAAATTAACACACATAAATATATATA [CACACA_site8482],7.27
16,TAAATTATATTATGCACACTTAAAAATATATTTAAC [CACACA_site3512],9.01
17,CATATATAAATATATACACACATATATATATATATA [CACACA_site1365],9.43
18,ATATTTTTCAAACATCGTACATTATGAGTTAAAATT [XGTACX_site584],7.02
19,TAAGAAATAAATAGTACACACATAGACACCCACCCA [CACACA_site8429],7.39
20,TATTTCAAAATATGGGTGCAGTTCTTCATGATATAT [GTGCAC_site9658],10.7
21,TGCAAAAAATTCCACACACACACACGCATATAAATA [CACACA_site6696],7.27
22,TTTTTTTTTTTTTTATGTACACATCTAAAAAAAAGG [XGTACX_site2067],7.43
23,AGTAATAGTTTGTGCACACTCAAGTATATCATATAT [CACACA_site4034],9.56

row,Sequence,gcPBM binding intensity (ln)
1,TTCTATGCATTTATAGTGCATGTAAAATATAAGATA [GTGCAC_site9466],10.9
2,TGTGCCCAAAATTATGCACACACCTAAAATTAATTT [CACACA_site2914],7.79
3,TTTTTTTTTTTTTTTGTGCACAATTATTTCAATTTT [GTGCAC_site9884],8.88
4,AAAAATATAATATAATGTACACATAAACAAAAAAAA [XGTACX_site3658],7.04
5,AATAATAATAAAAAGGTGCTGAAATATTTTTATTAT [GTGCAC_site9763],8.38
6,TTCTTCAATATATTCTTACACACTTAAAAAAAAAAA [CACACA_site228],7.5
7,TTTTAACATATAAGTACACACATATAATCAATCATA [CACACA_site2325],7.25
8,CATATATGGTTATATACATGCACCATTATATTATTA [TGCATGCA_site520],10.3
9,TAATAATAATTAAATTGTACATATAATATAATATAA [XGTACX_site8554],7.15
10,GAAAGAAATAAAGGTGGTACATAAATAAAAACTAAG [XGTACX_site4826],7.38
11,TTAATTACACAAAAAAGTACTTGATATTGTTTATTA [XGTACX_site3449],6.85
12,TTTAATTTTTATATAACACACATATTGTAATTATGT [CACACA_site4566],6.97
13,TGCGGAAATAAGTGCACACATAGATATATGTATTTT [CACACA_site3689],10.8
14,ACTCTATACATCTAATGTACATGGAAAAAAAAATTC [XGTACX_site733],7.28
15,TTCATATTATAGTGCACACAAAAATATATATATGGT [CACACA_site2855],10.7
16,ATTATATAATAATGCATGCACCTTATTTTCATTTCA [GTGCAC_site9922],10.7
17,ACATATTTTATTTTTTGTACACATATATTATTTTTT [XGTACX_site6528],7.28
18,AATACAATTTTTAACACACACACAATAATACAGATA [CACACA_site4823],7.17
19,TTTATAAAGGGAAAGGTGCAAAAGGTGAAAGTTTTA,10.8
20,TTATGGTGCAACATTATGCACACCGTTAAATAACTA [CACACA_site3846],11.9
21,ATTTATATTAAAAGTGTGCACTTTTTTTTTTTTTTT,10.1
22,TATATATATACTTAATGTACATATATATATATATAT [XGTACX_site3102],9.75
23,ATATGTTATATAAATATATATATATATATATATATA [TGCATGCA_negctrl_site594],9.55
